Where a name gives a salt, the structure may show the parent alone.
System: replication-induced senescent mouse newborn dermal fibroblasts (NBF)
Test: relative cell viability of senescent cells (fraction); higher = less killing of senescent cells
Conditions: 1 µM; 3 days
Procedure: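 Replication-induced senescent newborn mouse skin fibroblasts (NBFs) in 24-well plates were treated with a Selleck FDA-approved drug library at 1 µM for 3 days.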

Structure (SMILES) | relative cell viability
CCCc1nc(C(C)(C)O)c(C(=O)OCc2oc(=O)oc2C)n1Cc1ccc(-c2ccccc2-c2nnn[nH]2)cc1 [Olmesartan Medoxomil] | 0.252
CCCCc1nc2cc(/C=C/C(=O)NO)ccc2n1CCN(CC)CC [Pracinostat (SB939)] | 1.01
Cc1ccc(NC(=O)c2ccc(CN3CCN(C)CC3)cc2)cc1Nc1nccc(-c2cccnc2)n1 [Imatinib Mesylate (STI571)] | 0.939
CNC(=O)c1cc(Oc2ccc(NC(=O)Nc3ccc(Cl)c(C(F)(F)F)c3)c(F)c2)ccn1 [Regorafenib (BAY 73-4506)] | 0.958
Cc1cn([C@@H]2C[C@@H](O)[C@H](CO)O2)c(=O)[nH]c1=O [Telbivudine] | 1
COc1ccccc1OCC(O)CN1CCN(CC(=O)Nc2c(C)cccc2C)CC1 (configuration not stated) [Ranolazine] | 0.994
Clc1ccc(C(Cn2ccnc2)OCc2c(Cl)cccc2Cl)c(Cl)c1 (configuration not stated) [Isoconazole nitrate] | 0.937
C[N+]1(C)[C@@H]2C[C@@H](OC(=O)C(O)(c3cccs3)c3cccs3)C[C@H]1[C@@H]1O[C@@H]12 [Tiotropium Bromide hydrate] | 1.07
CCCC(CCC)C(=O)O [Divalproex Sodium] | 1.11
C[C@H]1C[C@H]2[C@@H]3CCC4=CC(=O)C=C[C@]4(C)[C@H]3C(=O)C[C@]2(C)[C@@]1(O)C(=O)CO [Meprednisone] | 1.09
CN(Cc1cnc2nc(N)nc(N)c2n1)c1ccc(C(=O)N[C@@H](CCC(=O)O)C(=O)O)cc1 [Methotrexate] | 0.692
Cn1cnc2c(F)c(Nc3ccc(Br)cc3Cl)c(C(=O)NOCCO)cc21 [Selumetinib (AZD6244)] | 0.897
Clc1ccccc1C(c1ccccc1)(c1ccccc1)n1ccnc1 [Clotrimazole] | 1.01
CCN(CC)CCNC(=O)c1c(C)[nH]c(/C=C2\C(=O)Nc3ccc(F)cc32)c1C [Sunitinib Malate] | 1.1
CCC(C)(C)C(=O)O[C@H]1C[C@@H](C)C=C2C=C[C@H](C)[C@H](CC[C@@H]3C[C@@H](O)CC(=O)O3)[C@H]21 [Simvastatin] | 0.965
Cc1cn[nH]c1 [Fomepizole] | 1.07

Structure (SMILES) | relative cell viability
Nc1ccn([C@H]2CC[C@@H](CO)O2)c(=O)n1 [Zalcitabine] | 0.129
CN(C)CCc1c[nH]c2ccc(C[C@H]3COC(=O)N3)cc12 [Zolmitriptan] | 0.999
COc1cc2nccc(Oc3ccc(NC(=O)C4(C(=O)Nc5ccc(F)cc5)CC4)cc3)c2cc1OC | 0.453
Cc1nc2n(c(=O)c1CCN1CCC(c3noc4cc(F)ccc34)CC1)CCCC2O (configuration not stated) [Paliperidone] | 1.04
CC(C(=O)O)c1cccc(Oc2ccccc2)c1 (configuration not stated) [Fenoprofen Calcium] | 1.13
Cn1cc(CNCC2CCN(c3ncc(C(=O)NO)cn3)CC2)c2ccccc21 | 0.757
C[C@@H](c1ncncc1F)[C@](O)(Cn1cncn1)c1ccc(F)cc1F [Voriconazole] | 0.928
Cc1nc(Nc2ncc(C(=O)Nc3c(C)cccc3Cl)s2)cc(N2CCN(CCO)CC2)n1 [Dasatinib] | 1.39
CC(=O)OCC[N+](C)(C)C [Acetylcholine Chloride] | 0.052
CC1(C)CCC(c2ccc(Cl)cc2)=C(CN2CCN(c3ccc(C(=O)NS(=O)(=O)c4ccc(N[C@H](CCN5CCOCC5)CSc5ccccc5)c(S(=O)(=O)C(F)(F)F)c4)cc3)CC2)C1 [Navitoclax (ABT-263)] | 1.04
C=C1/C(=C\C=C2/CCC[C@]3(C)[C@@H]([C@H](C)CCCC(C)C)CC[C@@H]23)C[C@@H](O)C[C@@H]1O [Alfacalcidol] | 0.249
O=S(=O)(c1cccc2cnccc12)N1CCCNCC1 [Fasudil (HA-1077) HCl] | 1.14
CN(C/C=C/C#CC(C)(C)C)Cc1cccc2ccccc12 [Terbinafine] | 0.403
NC(=O)c1ccc(I)c([N+](=O)[O-])c1 [Iniparib (BSI-201)] | 0.209
Clc1cccc(Cl)c1NC1=NCCN1 [Clonidine HCl] | 1.04
CCc1c2c(nc3ccc(OC(=O)N4CCC(N5CCCCC5)CC4)cc13)-c1cc3c(c(=O)n1C2)COC(=O)[C@]3(O)CC [Irinotecan] | 0.893
